What was measured:
Assay in all cases: DAPPL (digital affinity profiling via proximity ligation, sequencing); 10 mM Tris-HCl pH 7.5, 50 mM NaCl, 1 mM DTT, 4% glycerol, room temperature, 30 min; GST-TFs on glutathione beads, 16-mer random dsDNA library, 0.1% formaldehyde crosslink after washing; high values mean tight binding
FLI1 = molecular target: T1, FLI1 (Homo sapiens, UniProt Q01543 1-452); conditions: protein: recombinant; tags: N-terminal GST; dsDNA, one strand shown
T1 sequence: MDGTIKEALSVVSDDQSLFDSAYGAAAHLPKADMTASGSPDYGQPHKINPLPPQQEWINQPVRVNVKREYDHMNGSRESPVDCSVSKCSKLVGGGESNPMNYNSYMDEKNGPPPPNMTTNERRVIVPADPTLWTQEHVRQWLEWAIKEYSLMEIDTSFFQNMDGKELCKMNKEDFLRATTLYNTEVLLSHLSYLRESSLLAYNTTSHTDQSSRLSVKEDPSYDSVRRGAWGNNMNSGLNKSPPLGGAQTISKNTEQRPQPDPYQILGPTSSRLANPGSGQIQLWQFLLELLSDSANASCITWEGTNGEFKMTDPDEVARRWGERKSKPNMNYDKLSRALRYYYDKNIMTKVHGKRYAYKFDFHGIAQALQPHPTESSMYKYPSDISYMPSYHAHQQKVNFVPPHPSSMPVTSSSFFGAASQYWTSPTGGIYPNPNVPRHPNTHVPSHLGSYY
Outline: (§1)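 Binding signal is each hexamer's read frequency for a factor divided by its frequency in the tag-only sample. The factors were GST-fused human transcription factors from yeast, captured on glutathione beads, DNA-barcoded and pooled with that sample. Pools were incubated with 200 nmole of a random double-stranded 16-mer DNA library in Tris/NaCl/DTT/glycerol buffer at room temperature for 30 min, then washed, crosslinked with 0.1% formaldehyde, proximity-ligated with BsaI/T4 ligase (1 h, 37 °C), PCR-amplified and sequenced on an Illumina NextSeq500.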

ELK1 = molecular target: T2, ELK1 (Homo sapiens, UniProt P19419 1-428); conditions: protein: recombinant; tags: N-terminal GST; dsDNA, one strand shown
T2 sequence: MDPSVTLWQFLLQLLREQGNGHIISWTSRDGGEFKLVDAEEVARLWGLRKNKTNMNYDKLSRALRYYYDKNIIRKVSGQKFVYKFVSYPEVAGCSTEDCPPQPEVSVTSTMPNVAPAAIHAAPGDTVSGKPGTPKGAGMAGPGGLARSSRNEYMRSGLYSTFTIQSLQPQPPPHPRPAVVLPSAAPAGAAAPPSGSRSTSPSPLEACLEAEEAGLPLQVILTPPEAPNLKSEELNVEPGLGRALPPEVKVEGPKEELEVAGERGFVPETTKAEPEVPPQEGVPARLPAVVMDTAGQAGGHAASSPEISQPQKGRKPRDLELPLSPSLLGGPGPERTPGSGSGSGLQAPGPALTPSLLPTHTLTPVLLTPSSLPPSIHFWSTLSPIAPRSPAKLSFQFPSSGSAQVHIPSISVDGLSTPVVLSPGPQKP
Outline: as §1

GABPA = molecular target: T3, GABPA (Homo sapiens, UniProt Q06546 1-454); conditions: protein: recombinant; tags: N-terminal GST; dsDNA, one strand shown
T3 sequence: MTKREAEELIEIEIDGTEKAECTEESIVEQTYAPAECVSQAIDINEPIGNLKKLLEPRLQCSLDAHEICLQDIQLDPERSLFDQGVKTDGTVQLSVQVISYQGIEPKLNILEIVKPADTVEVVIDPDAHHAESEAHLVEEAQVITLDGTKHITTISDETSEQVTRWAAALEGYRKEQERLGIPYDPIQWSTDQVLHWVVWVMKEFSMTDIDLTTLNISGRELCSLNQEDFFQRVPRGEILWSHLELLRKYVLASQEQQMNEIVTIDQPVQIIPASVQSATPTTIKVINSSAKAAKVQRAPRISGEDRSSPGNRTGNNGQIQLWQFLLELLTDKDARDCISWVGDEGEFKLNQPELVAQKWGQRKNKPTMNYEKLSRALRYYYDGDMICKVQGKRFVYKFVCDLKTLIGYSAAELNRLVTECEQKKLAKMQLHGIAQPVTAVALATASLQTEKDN
Outline: as §1

ERG = molecular target: T4, ERG (Homo sapiens, UniProt P11308 1-479); conditions: protein: recombinant; tags: N-terminal GST; dsDNA, one strand shown
T4 sequence: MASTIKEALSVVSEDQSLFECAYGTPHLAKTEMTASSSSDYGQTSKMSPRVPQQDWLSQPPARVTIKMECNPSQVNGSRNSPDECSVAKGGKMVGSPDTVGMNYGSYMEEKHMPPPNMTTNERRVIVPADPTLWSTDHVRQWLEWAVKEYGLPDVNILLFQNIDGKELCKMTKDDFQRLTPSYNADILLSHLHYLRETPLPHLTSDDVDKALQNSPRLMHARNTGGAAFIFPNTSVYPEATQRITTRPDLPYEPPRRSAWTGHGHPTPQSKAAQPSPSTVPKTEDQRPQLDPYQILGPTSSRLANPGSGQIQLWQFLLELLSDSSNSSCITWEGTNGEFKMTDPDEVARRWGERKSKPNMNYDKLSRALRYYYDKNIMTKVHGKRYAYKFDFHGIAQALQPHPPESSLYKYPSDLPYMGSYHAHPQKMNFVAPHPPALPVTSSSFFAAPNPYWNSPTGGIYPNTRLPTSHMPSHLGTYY
Outline: as §1

ELF1 = ELF1 (Homo sapiens, UniProt P32519 1-619); conditions: protein: recombinant; tags: N-terminal GST; dsDNA, one strand shown
Outline: as §1

EHF = molecular target: T5, EHF (Homo sapiens, UniProt Q9NZC4 1-300); conditions: protein: recombinant; tags: N-terminal GST; dsDNA, one strand shown
T5 sequence: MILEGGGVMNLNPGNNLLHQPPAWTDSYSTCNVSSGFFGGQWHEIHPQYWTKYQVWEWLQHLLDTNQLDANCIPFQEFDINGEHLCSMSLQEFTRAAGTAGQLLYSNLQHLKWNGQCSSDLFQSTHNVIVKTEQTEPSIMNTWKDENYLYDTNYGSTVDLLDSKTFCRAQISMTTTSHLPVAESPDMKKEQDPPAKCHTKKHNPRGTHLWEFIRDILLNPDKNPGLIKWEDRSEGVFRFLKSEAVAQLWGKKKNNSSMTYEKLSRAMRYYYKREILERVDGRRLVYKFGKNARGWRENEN
Outline: as §1

SPI1 = SPI1 (Homo sapiens, UniProt P17947 1-270); conditions: protein: recombinant; tags: N-terminal GST; dsDNA, one strand shown
Outline: as §1

SPIB = SPIB (Homo sapiens, UniProt Q01892 1-262); conditions: protein: recombinant; tags: N-terminal GST; dsDNA, one strand shown
Outline: as §1

ELK3 = molecular target: T6, ELK3 (Homo sapiens, UniProt P41970 1-407); conditions: protein: recombinant; tags: N-terminal GST; dsDNA, one strand shown
T6 sequence: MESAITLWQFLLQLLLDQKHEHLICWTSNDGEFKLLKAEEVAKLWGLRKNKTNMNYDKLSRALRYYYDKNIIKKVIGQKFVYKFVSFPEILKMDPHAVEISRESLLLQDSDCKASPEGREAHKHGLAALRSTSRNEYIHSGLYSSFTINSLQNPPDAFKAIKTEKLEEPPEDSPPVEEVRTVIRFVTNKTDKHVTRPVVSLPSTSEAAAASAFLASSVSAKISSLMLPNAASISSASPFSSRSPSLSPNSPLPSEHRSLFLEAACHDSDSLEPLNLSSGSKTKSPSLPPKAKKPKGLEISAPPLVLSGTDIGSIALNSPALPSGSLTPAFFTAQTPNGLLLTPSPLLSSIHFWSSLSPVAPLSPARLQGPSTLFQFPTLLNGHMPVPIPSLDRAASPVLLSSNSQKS
Outline: as §1

FEV = molecular target: T7, FEV (Homo sapiens, UniProt Q99581 1-238); conditions: protein: recombinant; tags: N-terminal GST; dsDNA, one strand shown
T7 sequence: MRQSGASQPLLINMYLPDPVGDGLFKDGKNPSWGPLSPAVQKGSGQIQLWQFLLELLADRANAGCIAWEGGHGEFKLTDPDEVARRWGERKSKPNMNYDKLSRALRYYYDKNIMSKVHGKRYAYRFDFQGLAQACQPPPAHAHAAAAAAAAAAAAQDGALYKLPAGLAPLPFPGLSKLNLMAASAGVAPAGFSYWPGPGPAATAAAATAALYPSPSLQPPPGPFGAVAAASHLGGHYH
Outline: as §1

ETV5 = ETV5 (Homo sapiens, UniProt P41161 1-510); conditions: protein: recombinant; tags: N-terminal GST; dsDNA, one strand shown
Outline: as §1

HSF1 = HSF1 (Homo sapiens, UniProt Q00613 1-529); conditions: protein: recombinant; tags: N-terminal GST; chain copies: 3; dsDNA, one strand shown
Outline: as §1

SPIC = molecular target: T8, SPIC (Homo sapiens, UniProt Q8N5J4 1-248); conditions: protein: recombinant; tags: N-terminal GST; dsDNA, one strand shown
T8 sequence: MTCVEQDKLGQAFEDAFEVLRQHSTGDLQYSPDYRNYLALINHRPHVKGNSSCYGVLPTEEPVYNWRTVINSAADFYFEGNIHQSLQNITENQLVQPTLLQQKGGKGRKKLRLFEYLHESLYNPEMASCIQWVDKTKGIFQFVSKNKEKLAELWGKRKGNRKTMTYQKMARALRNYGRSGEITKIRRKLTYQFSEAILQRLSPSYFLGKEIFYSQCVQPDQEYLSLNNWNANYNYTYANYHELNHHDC
Outline: as §1

ELF4 = ELF4 (Homo sapiens, UniProt Q99607 1-663); conditions: protein: recombinant; tags: N-terminal GST; dsDNA, one strand shown
Outline: as §1

ELK4 = molecular target: T9, ELK4 (Homo sapiens, UniProt P28324-2 1-405); conditions: protein: recombinant; tags: N-terminal GST; dsDNA, one strand shown
T9 sequence: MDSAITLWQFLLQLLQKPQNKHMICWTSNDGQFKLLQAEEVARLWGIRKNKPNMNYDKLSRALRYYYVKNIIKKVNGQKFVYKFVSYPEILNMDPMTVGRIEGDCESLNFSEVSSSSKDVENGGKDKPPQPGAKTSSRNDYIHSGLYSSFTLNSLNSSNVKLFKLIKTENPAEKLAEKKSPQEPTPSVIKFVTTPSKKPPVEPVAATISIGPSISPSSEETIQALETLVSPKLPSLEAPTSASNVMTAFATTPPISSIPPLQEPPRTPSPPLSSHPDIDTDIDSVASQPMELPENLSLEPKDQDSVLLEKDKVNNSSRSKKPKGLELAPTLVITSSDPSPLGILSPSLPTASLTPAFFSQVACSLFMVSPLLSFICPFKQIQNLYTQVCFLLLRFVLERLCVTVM
Outline: as §1

ETV2 = molecular target: T10, ETV2 (Homo sapiens, UniProt O00321 1-342); conditions: protein: recombinant; tags: N-terminal GST; dsDNA, one strand shown
T10 sequence: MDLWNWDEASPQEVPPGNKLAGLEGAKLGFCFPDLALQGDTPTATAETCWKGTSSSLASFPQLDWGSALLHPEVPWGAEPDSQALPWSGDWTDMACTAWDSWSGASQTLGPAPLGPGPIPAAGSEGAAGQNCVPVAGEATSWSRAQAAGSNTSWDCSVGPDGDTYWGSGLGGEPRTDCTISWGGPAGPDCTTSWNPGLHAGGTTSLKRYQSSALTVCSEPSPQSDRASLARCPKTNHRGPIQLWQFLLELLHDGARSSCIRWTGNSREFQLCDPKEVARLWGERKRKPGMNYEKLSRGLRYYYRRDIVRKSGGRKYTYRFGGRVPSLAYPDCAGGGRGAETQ
Outline: as §1

ELF3 = molecular target: T11, ELF3 (Homo sapiens, UniProt P78545 1-371); conditions: protein: recombinant; tags: N-terminal GST; dsDNA, one strand shown
T11 sequence: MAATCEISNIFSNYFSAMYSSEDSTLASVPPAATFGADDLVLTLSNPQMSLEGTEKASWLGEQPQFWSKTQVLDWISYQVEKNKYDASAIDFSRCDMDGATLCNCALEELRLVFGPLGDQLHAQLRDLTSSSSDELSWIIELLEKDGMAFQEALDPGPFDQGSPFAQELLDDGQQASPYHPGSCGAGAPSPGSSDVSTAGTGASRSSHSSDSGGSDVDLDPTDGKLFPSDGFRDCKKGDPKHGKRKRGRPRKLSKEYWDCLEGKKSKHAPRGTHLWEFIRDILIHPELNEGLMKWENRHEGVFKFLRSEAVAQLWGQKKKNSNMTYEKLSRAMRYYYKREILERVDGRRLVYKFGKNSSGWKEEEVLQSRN
Outline: as §1

CRX = CRX (Homo sapiens, UniProt O43186 1-299); conditions: protein: recombinant; tags: N-terminal GST; dsDNA, one strand shown
Outline: as §1

ETV1 = ETV1 (Homo sapiens, UniProt P50549 1-477); conditions: protein: recombinant; tags: N-terminal GST; dsDNA, one strand shown
Outline: as §1

CRX, sequence (O43186 whole entry): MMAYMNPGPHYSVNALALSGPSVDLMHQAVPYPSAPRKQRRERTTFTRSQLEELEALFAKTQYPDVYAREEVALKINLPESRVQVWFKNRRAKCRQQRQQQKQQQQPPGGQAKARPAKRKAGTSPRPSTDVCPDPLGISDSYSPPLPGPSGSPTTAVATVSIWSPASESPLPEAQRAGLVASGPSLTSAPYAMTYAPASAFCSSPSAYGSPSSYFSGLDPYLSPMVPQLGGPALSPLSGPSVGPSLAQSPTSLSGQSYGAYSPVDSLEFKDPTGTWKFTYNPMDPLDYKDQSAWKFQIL
ETV5, sequence (P41161 whole entry): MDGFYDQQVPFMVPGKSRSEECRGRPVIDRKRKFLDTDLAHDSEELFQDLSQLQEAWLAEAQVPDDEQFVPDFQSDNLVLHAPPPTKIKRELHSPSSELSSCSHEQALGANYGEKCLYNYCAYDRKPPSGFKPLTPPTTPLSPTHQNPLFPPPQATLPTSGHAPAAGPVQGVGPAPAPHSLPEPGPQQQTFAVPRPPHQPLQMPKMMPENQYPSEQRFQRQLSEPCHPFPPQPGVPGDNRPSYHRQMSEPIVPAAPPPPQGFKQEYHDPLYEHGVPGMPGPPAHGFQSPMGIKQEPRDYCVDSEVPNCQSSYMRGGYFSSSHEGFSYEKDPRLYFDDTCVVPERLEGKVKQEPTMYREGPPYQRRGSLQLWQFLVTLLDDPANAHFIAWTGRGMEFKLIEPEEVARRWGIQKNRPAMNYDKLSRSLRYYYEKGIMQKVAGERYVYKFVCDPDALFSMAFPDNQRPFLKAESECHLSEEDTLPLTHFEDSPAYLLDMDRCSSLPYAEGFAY
ETV1, sequence (P50549 whole entry): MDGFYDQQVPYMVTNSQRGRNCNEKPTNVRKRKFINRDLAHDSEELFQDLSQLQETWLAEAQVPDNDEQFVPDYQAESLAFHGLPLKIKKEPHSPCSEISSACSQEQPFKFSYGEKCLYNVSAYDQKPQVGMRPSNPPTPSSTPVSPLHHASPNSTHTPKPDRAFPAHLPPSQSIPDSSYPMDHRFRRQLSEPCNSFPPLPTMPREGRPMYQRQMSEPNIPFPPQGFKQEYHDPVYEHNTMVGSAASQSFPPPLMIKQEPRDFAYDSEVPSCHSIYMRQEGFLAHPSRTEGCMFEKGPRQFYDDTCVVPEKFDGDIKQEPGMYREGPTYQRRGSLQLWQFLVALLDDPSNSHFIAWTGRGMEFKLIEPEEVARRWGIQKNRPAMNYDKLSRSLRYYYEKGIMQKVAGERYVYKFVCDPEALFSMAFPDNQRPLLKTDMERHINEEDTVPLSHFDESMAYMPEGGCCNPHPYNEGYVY
HSF1, sequence (Q00613 whole entry): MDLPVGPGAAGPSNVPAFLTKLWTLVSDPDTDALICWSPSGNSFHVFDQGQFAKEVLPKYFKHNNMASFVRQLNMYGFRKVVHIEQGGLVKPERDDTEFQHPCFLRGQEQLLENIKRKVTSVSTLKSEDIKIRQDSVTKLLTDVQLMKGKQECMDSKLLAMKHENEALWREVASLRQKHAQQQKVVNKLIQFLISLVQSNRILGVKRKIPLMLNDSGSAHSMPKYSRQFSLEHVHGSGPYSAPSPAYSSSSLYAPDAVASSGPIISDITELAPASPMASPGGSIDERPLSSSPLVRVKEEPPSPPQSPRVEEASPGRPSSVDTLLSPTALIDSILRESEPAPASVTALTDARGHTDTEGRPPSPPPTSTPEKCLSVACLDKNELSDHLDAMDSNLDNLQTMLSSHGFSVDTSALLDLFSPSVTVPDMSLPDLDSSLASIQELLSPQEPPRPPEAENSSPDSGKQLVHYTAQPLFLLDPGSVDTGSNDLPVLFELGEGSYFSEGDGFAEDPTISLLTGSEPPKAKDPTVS
ELF1, sequence (P32519 whole entry): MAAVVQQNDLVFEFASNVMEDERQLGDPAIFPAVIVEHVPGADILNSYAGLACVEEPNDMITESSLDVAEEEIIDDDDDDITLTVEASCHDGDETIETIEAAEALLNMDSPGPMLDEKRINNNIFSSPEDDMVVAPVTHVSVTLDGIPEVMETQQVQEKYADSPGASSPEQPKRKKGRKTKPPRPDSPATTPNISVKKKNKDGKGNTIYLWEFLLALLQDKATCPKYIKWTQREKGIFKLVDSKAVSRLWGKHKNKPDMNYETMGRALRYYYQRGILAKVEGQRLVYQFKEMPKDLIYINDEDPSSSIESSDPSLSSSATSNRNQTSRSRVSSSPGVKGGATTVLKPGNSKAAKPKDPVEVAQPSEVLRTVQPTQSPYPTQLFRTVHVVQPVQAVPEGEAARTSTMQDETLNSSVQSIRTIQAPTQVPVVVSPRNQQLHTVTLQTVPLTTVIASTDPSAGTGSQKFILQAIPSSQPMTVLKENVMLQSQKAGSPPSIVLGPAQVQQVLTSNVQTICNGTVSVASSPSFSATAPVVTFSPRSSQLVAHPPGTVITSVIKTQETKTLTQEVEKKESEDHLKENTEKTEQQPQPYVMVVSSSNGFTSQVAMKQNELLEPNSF
SPIB, sequence (Q01892 whole entry): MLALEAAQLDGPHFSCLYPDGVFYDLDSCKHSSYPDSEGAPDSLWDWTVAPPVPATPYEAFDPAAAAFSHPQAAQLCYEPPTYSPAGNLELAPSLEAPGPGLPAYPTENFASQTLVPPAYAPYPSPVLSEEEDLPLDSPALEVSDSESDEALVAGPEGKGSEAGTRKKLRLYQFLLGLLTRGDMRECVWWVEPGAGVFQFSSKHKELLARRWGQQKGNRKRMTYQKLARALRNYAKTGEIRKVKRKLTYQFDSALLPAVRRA
ELF4, sequence (Q99607 whole entry): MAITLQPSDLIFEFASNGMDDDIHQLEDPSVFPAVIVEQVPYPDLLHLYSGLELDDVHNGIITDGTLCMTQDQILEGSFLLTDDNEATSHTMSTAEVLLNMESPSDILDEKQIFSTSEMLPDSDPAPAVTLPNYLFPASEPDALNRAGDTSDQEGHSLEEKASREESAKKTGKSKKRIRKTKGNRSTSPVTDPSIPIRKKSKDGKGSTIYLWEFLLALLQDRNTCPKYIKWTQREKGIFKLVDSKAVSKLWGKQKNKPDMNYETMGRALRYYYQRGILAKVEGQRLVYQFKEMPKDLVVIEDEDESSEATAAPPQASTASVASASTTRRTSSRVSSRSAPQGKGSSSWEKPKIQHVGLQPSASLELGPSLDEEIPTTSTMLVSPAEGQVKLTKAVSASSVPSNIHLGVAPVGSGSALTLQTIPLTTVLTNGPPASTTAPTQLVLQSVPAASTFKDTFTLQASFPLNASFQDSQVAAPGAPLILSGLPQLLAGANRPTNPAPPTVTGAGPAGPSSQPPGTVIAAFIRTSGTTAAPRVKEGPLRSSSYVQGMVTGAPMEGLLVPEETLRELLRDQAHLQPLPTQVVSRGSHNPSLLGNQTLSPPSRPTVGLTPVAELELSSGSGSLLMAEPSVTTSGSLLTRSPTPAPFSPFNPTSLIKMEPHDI

CTTCTA
binding signal (FLI1): 1.39 fold enrichment (6-mer frequency, TF over GST control) | binding signal (ELK1): 1.41 fold enrichment (6-mer frequency, TF over GST control) | binding signal (GABPA): 1.44 fold enrichment (6-mer frequency, TF over GST control) | binding signal (ERG): 1.32 fold enrichment (6-mer frequency, TF over GST control) | binding signal (ELF1): 1.52 fold enrichment (6-mer frequency, TF over GST control) | binding signal (EHF): 1.54 fold enrichment (6-mer frequency, TF over GST control) | binding signal (SPI1): 1.41 fold enrichment (6-mer frequency, TF over GST control) | binding signal (SPIB): 1.48 fold enrichment (6-mer frequency, TF over GST control) | binding signal (ELK3): 1.34 fold enrichment (6-mer frequency, TF over GST control) | binding signal (FEV): 1.4 fold enrichment (6-mer frequency, TF over GST control) | binding signal (ETV5): 1.46 fold enrichment (6-mer frequency, TF over GST control) | binding signal (HSF1): 3.31 fold enrichment (6-mer frequency, TF over GST control) | binding signal (SPIC): 1.28 fold enrichment (6-mer frequency, TF over GST control) | binding signal (ELF4): 1.38 fold enrichment (6-mer frequency, TF over GST control) | binding signal (ELK4): 1.53 fold enrichment (6-mer frequency, TF over GST control) | binding signal (ETV2): 1.49 fold enrichment (6-mer frequency, TF over GST control) | binding signal (ELF3): 1.42 fold enrichment (6-mer frequency, TF over GST control) | binding signal (CRX): 1.87 fold enrichment (6-mer frequency, TF over GST control) | binding signal (ETV1): 1.49 fold enrichment (6-mer frequency, TF over GST control)
